High-throughput results from PubChem.
A selection follows.
PostGolgi yeast: growth inhibition of a yeast mutant, post-Golgi transport screen; 98,000 compounds, 0.9% hits; inhibition, % at 10 µM; post-Golgi transport phenotypic cell assay;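 further: yeast cells grown in 1536-well plates; yeast grown about 18 h at 30C before absorbance read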
PostGolgi ctrl: yeast control strain growth, post-Golgi counter-screen; efflux-deficient yeast background strain, growth absorbance A615, 16 h; 98,000 compounds, 5% hits; AID 738; inhibition, % at 10 µM
CYP2C9 inh: blocks human cytochrome P450 2C9. inhibition, % at 5 µM. AID 777. P11712. 96,000 compounds, 20% hits. CYP2C9 Supersomes, luciferin-H conversion, luminescence;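 active means blocking of liver enzyme CYP2C9 beyond about 50% at 5 µM, limit read from the data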
Target sequence (P11712 whole entry, looked up): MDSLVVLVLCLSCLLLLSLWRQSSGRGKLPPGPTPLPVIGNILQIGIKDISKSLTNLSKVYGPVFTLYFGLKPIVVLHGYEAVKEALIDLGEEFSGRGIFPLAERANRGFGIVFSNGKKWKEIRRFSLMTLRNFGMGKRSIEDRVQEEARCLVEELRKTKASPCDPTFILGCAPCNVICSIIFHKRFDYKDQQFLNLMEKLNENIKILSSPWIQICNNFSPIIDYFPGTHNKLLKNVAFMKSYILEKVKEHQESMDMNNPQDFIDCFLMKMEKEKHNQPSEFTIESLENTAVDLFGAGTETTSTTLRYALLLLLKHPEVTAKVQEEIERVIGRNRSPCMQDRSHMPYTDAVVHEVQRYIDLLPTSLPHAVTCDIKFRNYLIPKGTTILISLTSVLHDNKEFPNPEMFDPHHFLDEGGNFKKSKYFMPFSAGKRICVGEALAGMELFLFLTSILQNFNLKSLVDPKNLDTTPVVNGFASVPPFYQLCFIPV
CYP2C19 act: increases human CYP2C19 enzyme activity. AID 1025. activation factor at 5 µM. recombinant CYP2C19, luciferin-H EGE luminescence; stronger effect = higher value; 0 = fully inhibited enzyme, 1 = untreated enzyme. P33261. 96,000 tested, under 10 active;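 active means activation factor of at least 2 at 5 µM in the primary screen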;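 further: 0 = wells with 2.5 mM tranylcypromine and 1 = vehicle-only wells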
CYP2C9 act: increases human cytochrome P450 2C9 activity; 96,000 compounds, 1.4% hits; recombinant CYP2C9, luciferin-H conversion, luminescence; stronger effect = higher value; factor 1 = untreated enzyme, 0 = blocked; activation factor at 5 µM; P11712; AID 1024;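 active means activation factor of 2 or more for CYP2C9 at a 5 µM dose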;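 further: 0 = sulfaphenazole-blocked wells and 1 = vehicle-only wells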
CYP2C19 inh: blocks human cytochrome P450 2C19. CYP2C19 Supersomes, luciferin-H EGE luminescence, 30 min. inhibition, % at 5 µM. 96,000 compounds, 21% hits. P33261;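 active means CYP2C19 inhibition above a set limit at 5 µM in the primary screen, cut at about 50% in these data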;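 further: plate controls were negative control wells for no effect and 2.5 mM tranylcypromine positive control for full effect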
* marks the source's active call; other numbers are inactive results. Unless noted, no stated cut-off is given here; in the data, active means inhibition above about 30%; inactive means the rest.

O=C(CSc1ccc2nnc(-c3ccc(F)cc3)n2n1)NCC1CCCO1 (stereo not drawn) was read as PostGolgi yeast 9, PostGolgi ctrl 5, CYP2C9 inh -6, CYP2C19 act 1.1, CYP2C9 act 1.1 and CYP2C19 inh -10.
Screening c1ccc(-c2csc(N3CCN(c4ccccn4)CC3)n2)cc1 returned PostGolgi yeast -3, PostGolgi ctrl 41*, CYP2C9 inh -10, CYP2C19 act 0.8, CYP2C9 act 1.1 and CYP2C19 inh 20.
`Cc1ccc(-c2csc3ncnc(OCC(=O)NC(=O)NCc4ccco4)c23)cc1` gave PostGolgi yeast 17, PostGolgi ctrl 2, CYP2C9 inh 49, CYP2C19 act 0.5, CYP2C9 act 0.5 and CYP2C19 inh 50*.
`CCOC(=O)C1=C(c2ccccc2)OC(N)=C(C#N)C1c1ccco1` (stereo not drawn) gave PostGolgi yeast 7, PostGolgi ctrl 30, CYP2C9 inh 16, CYP2C19 act 0.8, CYP2C9 act 0.8 and CYP2C19 inh 25.
`O=C(CSc1oc(-c2ccco2)nc1S(=O)(=O)c1ccc(Cl)cc1)NCC1CCCO1` (stereo not drawn) gave PostGolgi yeast 37*, PostGolgi ctrl 11, CYP2C9 inh 35, CYP2C19 act 0.2, CYP2C9 act 0.6 and CYP2C19 inh 76*.
`CCOC(=O)c1ccc(N=c2sc(C(=O)OC)cc(=O)n2Cc2ccc3c(c2)OCO3)cc1` gave PostGolgi yeast -9, PostGolgi ctrl 11, CYP2C9 inh 23, CYP2C19 act 0.9, CYP2C9 act 0.8 and CYP2C19 inh 13.
Screening CCOc1ccc(OCc2cccc(C(=O)N3CCCC3)c2)cc1 returned PostGolgi yeast 3, PostGolgi ctrl 6, CYP2C9 inh 66*, CYP2C19 act 0.6, CYP2C9 act 0.3 and CYP2C19 inh 40.
`Cc1ccc(SCC(=O)Nc2cccc(NC(=O)c3ccco3)c2)cc1` gave PostGolgi yeast 11, PostGolgi ctrl 4, CYP2C9 inh 72*, CYP2C19 act 0.7, CYP2C9 act 0.3 and CYP2C19 inh 32.
Cc1nn(Cc2ccccc2)c(C)c1C(=O)OCC(=O)c1cc(C)n(C2CC2)c1C was read as PostGolgi yeast -7, PostGolgi ctrl -3, CYP2C9 inh -41, CYP2C19 act 0.7, CYP2C9 act 1.4 and CYP2C19 inh 26.
`CC1CC(=O)c2cn3c(nc2C1)nc1ccccc13` (stereo not drawn) gave PostGolgi yeast 1, PostGolgi ctrl -2, CYP2C9 inh -4, CYP2C19 act 1.1, CYP2C9 act 1 and CYP2C19 inh -10.
COC(=O)c1c(NS(=O)(=O)Cc2ccccc2)sc2c1CCCC2 was read as PostGolgi yeast -5, PostGolgi ctrl 41*, CYP2C9 inh 96*, CYP2C19 act 0.1, CYP2C9 act 0 and CYP2C19 inh 93*.
Cc1cccc(NC(=O)CSc2ncnc3c2oc2ccccc23)c1 was read as PostGolgi yeast -5, PostGolgi ctrl 11, CYP2C9 inh 63*, CYP2C19 act 0.6, CYP2C9 act 0.4 and CYP2C19 inh 38.
For Clc1ccccc1Sc1cnc2ccccc2n1 the results were PostGolgi yeast 1, PostGolgi ctrl 3, CYP2C9 inh 4, CYP2C19 act 0.8, CYP2C9 act 1 and CYP2C19 inh 16.
Screening CCOC(=O)/C(C#N)=c1/s/c(=C2\C=Cc3ccccc3N2CC)c(=O)n1CC returned PostGolgi yeast 2, PostGolgi ctrl 16, CYP2C9 inh 42, CYP2C19 act 0.4, CYP2C9 act 0.6 and CYP2C19 inh 58*.
COc1ccc(C2C(C(=O)NCCN(C)C)c3ccccc3C(=O)N2C)cc1OC (stereo not drawn) was read as PostGolgi yeast -3, PostGolgi ctrl -5, CYP2C9 inh -12, CYP2C19 act 1.2, CYP2C9 act 1.1 and CYP2C19 inh -21.
Screening CCOc1ccc(C(=O)NCc2cccnc2)cc1 returned PostGolgi yeast -1, PostGolgi ctrl 9, CYP2C9 inh 8, CYP2C19 act 0.6, CYP2C9 act 0.9 and CYP2C19 inh 44.
O=C(Nc1c(F)cc(F)cc1Br)c1cc2nc(C(F)F)cc(C(F)F)n2n1 was read as PostGolgi yeast -2, PostGolgi ctrl 10, CYP2C9 inh -36, CYP2C19 act 1.1, CYP2C9 act 1.4 and CYP2C19 inh -5.
`CCCC(C(=O)NC1CCCC1)N(C(=O)Cn1nnc(-c2ccc(C)o2)n1)c1ccccc1OC` (stereo not drawn) gave PostGolgi yeast -3, PostGolgi ctrl 9, CYP2C9 inh 81*, CYP2C19 act 0.1, CYP2C9 act 0.2 and CYP2C19 inh 88*.
Cn1nc(C(=O)OCCN2C(=O)c3ccccc3C2=O)c2ccccc2c1=O was read as PostGolgi yeast -7, PostGolgi ctrl -1, CYP2C9 inh 48, CYP2C19 act 0.6, CYP2C9 act 0.5 and CYP2C19 inh 43.
CCOC(=O)c1[nH]c2ccc(OC)cc2c1NC(=O)CCN1CCC(C)CC1 was read as PostGolgi yeast 12, PostGolgi ctrl 2, CYP2C9 inh 7, CYP2C19 act 0.9, CYP2C9 act 0.9 and CYP2C19 inh 9.
Cc1ccc2c(c1)c1cccc3c1n2CCN3CCC(N)=O was read as PostGolgi yeast 6, PostGolgi ctrl 6, CYP2C9 inh 74*, CYP2C19 act 0.7, CYP2C9 act 0.3 and CYP2C19 inh 31.
For Cn1nc(-c2ccc(Cl)cc2)c2cc(C(=O)N3CCCC3)sc21 the results were PostGolgi yeast 3, PostGolgi ctrl 19, CYP2C9 inh 37, CYP2C19 act 0.5, CYP2C9 act 0.6 and CYP2C19 inh 48.
For CCOc1ccc(CNc2ccc(N3CCCC3)cc2)cc1 the results were PostGolgi yeast 2, PostGolgi ctrl -4, CYP2C9 inh 18, CYP2C19 act 0.6, CYP2C9 act 0.8 and CYP2C19 inh 37.
`CCOC(=O)c1c(NC(=O)Cn2nc([N+](=O)[O-])c(Br)c2C)sc2c1CCC(C)C2` (stereo not drawn) gave PostGolgi yeast -8, PostGolgi ctrl -1, CYP2C9 inh -16, CYP2C19 act 1.2, CYP2C9 act 1.2 and CYP2C19 inh -15.
Screening O=C(OCCCC(=O)N1CCOCC1)c1ccccc1 returned PostGolgi yeast 0, PostGolgi ctrl -5, CYP2C9 inh -7, CYP2C19 act 0.5, CYP2C9 act 1.1 and CYP2C19 inh 48.
Screening O=C(/C=C(\c1ccc(Cl)cc1)n1cncn1)c1ccc(Cl)cc1 returned PostGolgi yeast -2, PostGolgi ctrl 19, CYP2C9 inh 8, CYP2C19 act 0.1, CYP2C9 act 0.9 and CYP2C19 inh 90*.
`CS(=O)(=O)c1cccc(C(=O)NCc2ccccc2)c1` gave PostGolgi yeast 1, PostGolgi ctrl 5, CYP2C9 inh 15, CYP2C19 act 0.7, CYP2C9 act 0.8 and CYP2C19 inh 34.
Screening Cn1c(SCc2nc3ccccc3[nH]2)nnc1-c1cccnc1 returned PostGolgi yeast 23, PostGolgi ctrl 6, CYP2C9 inh -4, CYP2C19 act 0.9, CYP2C9 act 1 and CYP2C19 inh 13.
`O=C(Nc1ccc(Oc2cccc3ccccc23)cc1)c1ccco1` gave PostGolgi yeast -6, PostGolgi ctrl 12, CYP2C9 inh -37, CYP2C19 act 0.6, CYP2C9 act 1.4 and CYP2C19 inh 40.
